# TSHR agonist: qHTS Assay for Agonists of the Thyroid Stimulating Hormone Receptor; AID 926, 2007; Potency, µM (series often up to 57.1 µM), for the others: top-dose activation, hits mostly activators; actives 0.48% (n = 73,000); HEK293-CNG-TSHR cells (CNG channel as cAMP sensor), membrane potential dye, cAMP; Thyrotropin receptor (Homo sapiens), P16473; active = well fitted activation curve with a large enough effect in the main read-out, with a control signal flat, not every such curve was filed as active; inconclusive = small, poorly fitted or top-dose-only effect, or a change in a side signal; inactive = no such curve, though single readings can be large or run the other way; % of control where 0% means no effect;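 also: the control signal comes from parental cells without the receptor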
# Target sequence (P16473 whole entry, looked up): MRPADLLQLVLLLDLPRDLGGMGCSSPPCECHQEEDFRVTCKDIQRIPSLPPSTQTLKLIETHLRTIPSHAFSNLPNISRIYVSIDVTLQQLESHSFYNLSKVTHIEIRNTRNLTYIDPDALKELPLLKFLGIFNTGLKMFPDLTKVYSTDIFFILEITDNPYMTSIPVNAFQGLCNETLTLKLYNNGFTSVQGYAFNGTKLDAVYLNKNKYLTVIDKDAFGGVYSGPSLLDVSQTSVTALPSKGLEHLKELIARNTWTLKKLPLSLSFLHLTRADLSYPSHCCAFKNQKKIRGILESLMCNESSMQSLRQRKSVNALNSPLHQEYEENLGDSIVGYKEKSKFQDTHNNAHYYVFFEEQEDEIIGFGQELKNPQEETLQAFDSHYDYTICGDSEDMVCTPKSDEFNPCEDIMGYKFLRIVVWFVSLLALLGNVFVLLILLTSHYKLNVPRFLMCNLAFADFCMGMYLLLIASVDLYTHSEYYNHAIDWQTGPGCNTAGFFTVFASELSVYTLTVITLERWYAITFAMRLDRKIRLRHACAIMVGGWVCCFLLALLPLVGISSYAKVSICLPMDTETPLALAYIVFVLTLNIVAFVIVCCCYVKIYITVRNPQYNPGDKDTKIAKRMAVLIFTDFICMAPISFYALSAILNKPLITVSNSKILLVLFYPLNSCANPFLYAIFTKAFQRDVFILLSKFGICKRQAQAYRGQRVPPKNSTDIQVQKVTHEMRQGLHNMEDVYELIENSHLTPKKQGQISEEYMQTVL
#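 HEK 293 cells stably expressing TSHR and a cAMP-gated CNG channel; parental CNG-only cells as counterscreen. Cells preloaded 60 min with membrane potential dye plus 100 uM RO 20-1724, then compound 30 min; fluorescence read at 590 nm.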
# CRE-bla Fsk: Cell signaling CRE-BLA (Fsk stim); AID 662, 2007; actives 2.5% (n = 71,000); Potency, µM (doses to about 38.2 µM), inactives show at the top dose activity change, negative = inhibition, usual class: activators; CHO CRE-bla reporter (cAMP response element driving beta-lactamase), forskolin EC10, beta-lactamase ratio; active = well fitted activation curve with a large enough effect in the signal ratio, with a control signal flat, not every such curve was filed as active; inconclusive = small, poorly fitted or top-dose-only effect, or effect the other way, or a change in a side signal; the % refers to the signal ratio; also: % of control where 0% means no effect
#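 Cells were plated overnight at 37 °C, exposed to compound titrations plus EC10 NKH 477 for 3 h, then given CCF4 dye for 2 h at room temperature. Blue/green (460/530 nm) ratio was converted to %Activity and AC50 values calculated.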
# Tau filament bind: qHTS Assay for Tau Filament Binding. Microtubule-associated protein tau (Homo sapiens), P10636. recombinant tau filaments, thioflavin S fluorescence, 15 h; filaments grown with octadecylsulfate alongside compound. Potency, µM (highest dose often 57.1 µM), for inactives: at the top dose activity change, negative = inhibition. actives 2% (n = 71,000). AID 596, 2007;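 also: % is scaled to controls: 0 for no effect and ±100 for the full control effect; actives lower thioflavin S fluorescence by blocking filaments or displacing dye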
#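 Recombinant tau protein (human, 1 uM final) plus 30 uM ODS in HEPES pH 7.4 with NaCl, DTT and thioflavine S. Compound present from the start; fluorescence at 510 nm after 15 h, 37 C.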
# HEK293 cAMP ctrl: qHTS Assay for Agonists of the Thyroid Stimulating Hormone Receptor: Activators of Intracellular cAMP Concentrations in Parental HEK 293; Potency, µM (highest dose often 57.1 µM), for the others: top-dose activation, usual class: activators; actives 2.5% (n = 73,000); AID 938, 2007; parental HEK293 CNG cAMP sensor, membrane potential fluorescence; also: % of control where 0% means no effect; nearly all actives have a fitted effect of over 55% in size
#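 Parental HEK 293 cells stably expressing a cAMP-gated CNG channel were loaded with membrane potential dye containing 100 uM RO 20-1724 for 60 min. Compound added for 30 min; depolarization read as fluorescence intensity at 590 nm.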
# ERK AVP inh: qHTS Assay for Inhibitors of the ERK Signaling Pathway using a Homogeneous Screening Assay. Potency, µM (top dose mostly 57.5 µM), for the others: at the top dose activity, negative = inhibition, actives largely listed as inhibitors. HEK293-V1b, vasopressin-stimulated pERK AlphaScreen. AID 995, 2007. actives 0.99% (n = 72,000); also: % is scaled to controls: 0 for no effect and ±100 for the full control effect; nearly all actives have a fitted effect of over 55% in size
#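 Phosphorylated ERK1/2 detected via AlphaScreen bead proximity in lysates of V1b-expressing HEK293 cells given 25 nM vasopressin for 5 min after 30 min compound exposure (37 °C). AC50 from Hill equation; basal DMSO 0%, vasopressin 100%.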
# Active calls of the source: *; i = inactive; ? = inconclusive; / = no result shown; [ ] = remark or other dose. Most compounds without a hit are left out; they make up all but 7.4% or so of the library. Unless noted, calls follow the shape of the dose curve; as a rule, active = well fitted curve in the direction sought with a large enough effect; inconclusive = small, poorly fitted or top-dose-only effect, or another doubt; inactive = no such curve, though single readings can be large; an effect the other way counts as inactive or inconclusive. Potency is read from the fitted curve at half-maximal effect.
SMILES,TSHR agonist,CRE-bla Fsk,Tau filament bind,HEK293 cAMP ctrl,ERK AVP inh
CCCCOc1ncnc2c1[nH]c1ccc(F)cc12,?,1µM*,21%,?,-17%
CCOc1ccc(-c2cc3nc(C4CCN(C(=O)OC(C)(C)C)CC4)c(C(=O)O)cn3n2)cc1,/,13µM*,-7%,-15%,?
Cc1ccc(-n2nnc3c(=O)n(CC(=O)OCc4ccccc4)cnc32)cc1,?,12%,35%,25µM*,/
COc1ccc(OC)c(NC(=O)CSc2nnc(CCCO)n2-c2ccccc2)c1,5%,?,8%,1%,-4%
COc1cccc(Cn2c(=O)c(C)nc3cnc(N4CCNCC4)nc32)c1,?,?,0%,?,11%
Brc1ccc(C2=Nn3c(nnc3-c3n[nH]c4c3CCC4)SC2)cc1,?,5µM*,-16%,13µM*,-7%
COc1ccc(Nc2nc(N)nc(SCc3nnc(C)s3)n2)cc1,-2%,?,-10%,5%,-18%
CCN1c2ccccc2NC2N=C(OC)C(c3ccccc3)C21 (configuration not stated),?,?,32µM*,?,?
COC(=O)NC(c1cccc(C)c1)[C@@]1(C(=O)OC)CCCC1=O (some centres not stated),-5%[11.4 µM],/,/,-4%[11.4 µM],20%[11.5 µM]
CCCCCC[C@@H]([C@H](C)O)n1cnc2c(N)ncnc21,?,6%,-5%,32µM*,-3%
COc1nc(NCC(C)C)nc(Oc2ccc(=O)n(-c3ccccc3)n2)n1,4%,13µM*,-20%,1%,-2%
O=c1ccc2c(o1)/C(=C/C=C(Cl)Cl)CCC2,7%[11.4 µM],?,2µM*,10%[11.4 µM],-16%
COCCn1c(SCC(=O)N2CCCc3ccccc32)nnc1-c1ccco1,2%,?,-3%,11%,-6%
Cn1c(=O)c(C(=O)CN2CCCc3ccccc32)c(N)n(Cc2ccccc2)c1=O,-15%,-18%,25µM*,0%,8%
COc1cccc(-c2nn(C)c3sc(C(=O)NCc4ccccn4)cc23)c1,1%,7.9µM*,23%,-4%,0%
N#Cc1c(/N=C/c2cccs2)sc2c1CCC2,9%,-13%,16µM*,4%,-19%
FC(F)(F)c1ccccc1-c1nc(N2CCOCC2)c2ccccc2n1,?,?,8%,1µM*,-5%
COc1ccc(C(=O)CSc2nc3nc(C)cc(C)c3c(=O)[nH]2)cc1OC,-11%,2.5µM*,363%,2%,-3%
Cn1c(CNc2ccc(Cl)cc2)nc2ccccc21,-6%,3%,-5%,-3%,?
O=C(NCc1ccc2c(c1)OCO2)c1ccc(-c2ccc(Cl)cc2)o1,?,?,78%,?,32µM*
C=CCSC1=C(C#N)C(c2cccc(OC)c2)CC(=O)N1 (configuration not stated),23%,6%,-1%,4%,12%
O=C(c1ccccc1)[C@H](Nc1ccc2ccccc2c1)c1ccccc1,-3%[11.4 µM],3%[7.6 µM],-28%[11.4 µM],0%[11.4 µM],-7%[11.5 µM]
COc1ccc(-c2coc3cc(O[C@@H]4O[C@@H](CO)[C@@H](O)[C@@H](O)[C@H]4O)cc(O)c3c2=O)cc1,-3%,10%,?,6%,/
CCc1c(C)c2cc(Cl)c(O)c(CN(CC)CC)c2oc1=O,-10%,10µM*,8%,9%,-18%
CCOC(=O)c1ccccc1NC(=O)CN1C(=O)c2ccccc2S1(=O)=O,12%,0%,-4%,3%,-19%
COc1ccc(C2c3c(oc4ccccc4c3=O)C(=O)N2c2ccc(C)cn2)cc1OC (configuration not stated),-15%,?,6.3µM*,10%,-20%
O=C(O)c1ccc(S(=O)(=O)c2ccc3c(c2)C(=O)N(Cc2ccco2)C3=O)cc1,32µM*,-5%,8%,17%,-22%
Cc1ccc(C#CC2C=CC(Oc3ccc4c(c3)OCO4)C(CO)O2)c(C)c1 (configuration not stated),3%[11.4 µM],/,/,-3%[11.4 µM],3%[11.5 µM]
Cc1cccc(N2CCN(c3nnnn3-c3ccccc3)CC2C)c1 (configuration not stated),?,13%,1%,25µM*,-14%

# High-throughput results deposited in PubChem BioAssay by National Center for Advancing Translational Sciences (NCATS).
